Activity calls are given as the source filed them. How the source made its calls: active means hit-call score of the fitted dose curve at least 0.9, where 1 is the maximum; inactive means score below 0.9.
What was measured:
[1] = read-out: Tissue Factor, F3 (gene 2152); experiment: BSK_CASM3C_TissueFactor: BioMAP Diversity Plus: CASM3C Assay for Tissue Factor Biomarker Activity (AID 2283052); settings: primary human coronary artery smooth muscle cells; actives raise or lower the signal;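 further: cell surface tissue factor protein level read by ELISA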
[2] = read-out: Interferon-gamma inducible Protein 10 (IP10), CXCL10 (gene 3627); experiment: BSK_hDFCGF_IP10: BioMAP Diversity Plus: hDFCGF Assay for Interferon-gamma inducible Protein 10 (IP10) Biomarker Activity (AID 2283053); settings: primary human foreskin fibroblasts; actives raise or lower the signal
Procedure, shortened: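 Primary foreskin fibroblasts, human; 24 h compound exposure; IP-10 by ELISA; bidirectional fit vs DMSO.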

[3] = read-out: Urokinase-type plasminogen activator receptor (uPAR), PLAUR (gene 5329); experiment: BSK_CASM3C_uPAR: BioMAP Diversity Plus: CASM3C Assay for Urokinase-type plasminogen activator receptor (uPAR) Biomarker Activity (AID 2283054); settings: primary human coronary artery smooth muscle cells; actives raise or lower the signal;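 further: cell-surface uPAR protein level quantified by ELISA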
[4] = read-out: Vascular cell adhesion molecule 1 (VCAM1), VCAM1 (gene 7412); experiment: BSK_CASM3C_VCAM1: BioMAP Diversity Plus: CASM3C Assay for Vascular cell adhesion molecule 1 (VCAM1) Biomarker Activity (AID 2283055); settings: primary human coronary artery smooth muscle cells; actives raise or lower the signal;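 further: VCAM-1 protein level quantified by ELISA on the cells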
[5] = read-out: Collagen III, COL3A1 (gene 1281); experiment: BSK_hDFCGF_CollagenIII: BioMAP Diversity Plus: hDFCGF Assay for Collagen III Biomarker Activity (AID 2283056); settings: primary human foreskin fibroblasts; actives raise or lower the signal
Procedure, shortened: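 Human foreskin primary fibroblasts were exposed to test chemicals for 24 h, after which collagen III was quantified by ELISA. Activity was fitted bidirectionally against DMSO as negative control and baseline.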

[6] = read-out: Epidermal growth factor receptor (EGFR), EGFR (gene 1956); experiment: BSK_hDFCGF_EGFR: BioMAP Diversity Plus: hDFCGF Assay for Epidermal growth factor receptor (EGFR) Biomarker Activity (AID 2283057); settings: primary human foreskin fibroblasts; actives raise or lower the signal
Procedure, shortened: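 hDFCGF system, primary human foreskin fibroblasts; compound 24 h; EGFR measured by ELISA; DMSO = negative control/baseline; bidirectional fitting.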

[7] = read-out: Interleukin-8 (IL8), CXCL8 (gene 3576); experiment: BSK_hDFCGF_IL8: BioMAP Diversity Plus: hDFCGF Assay for Interleukin-8 (IL8) Biomarker Activity (AID 2283058); settings: primary human foreskin fibroblasts; actives raise or lower the signal
Procedure, shortened: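 hDFCGF human dermal fibroblasts; 24 h chemical exposure; IL-8 by ELISA; bidirectional curve fit vs DMSO baseline; gain or loss of signal scored.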

[8] = BSK_hDFCGF_Proliferation: Cell Proliferation Assessment in the BioMAP Diversity Plus: hDFCGF Assay (AID 2283059); settings: primary human foreskin fibroblasts;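 further: curves fitted for both rise and fall of signal versus DMSO baseline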
Procedure, shortened: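 Total protein read at 560 nm after 0.1% SRB staining of TCA-fixed human skin fibroblasts, […]. Activity is fitted in both directions relative to DMSO as baseline.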

[9] = read-out: Macrophage colony-stimulating factor (MCSF), CSF1 (gene 1435); experiment: BSK_hDFCGF_MCSF: BioMAP Diversity Plus: hDFCGF Assay for Macrophage colony-stimulating factor (MCSF) Biomarker Activity (AID 2283060); settings: primary human foreskin fibroblasts; actives raise or lower the signal
Procedure, shortened: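 Human foreskin primary fibroblasts were treated with test chemical for 24 h, and M-CSF was then measured by ELISA. Data were fitted bidirectionally against DMSO as the negative control and activity baseline.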

[10] = BSK_hDFCGF_SRB: Viability Assessment in the BioMAP Diversity Plus: hDFCGF Assay (AID 2283061); settings: primary human foreskin fibroblasts;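 further: cells exposed to compound for 24 h before the read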
Procedure, shortened: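 Human foreskin primary fibroblasts were treated with compound and assessed 24 h after dosing. Total protein was measured by sulforhodamine B staining (0.1% SRB after 10% TCA fixation, 560 nm read) as a cytotoxicity marker, with bidirectional fitting against DMSO baseline.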

Measured: AC50

CC(=O)OCC(COC(C)=O)OC(C)=O
inactive: all assays above

CN(C)C(=O)NC1(c2ccccc2)CCN(CC[C@@]2(c3ccc(F)c(F)c3)CN(C(=O)c3ccccc3)CCO2)CC1
active: [8] 14.2 µM
inactive: all other assays above

C=CCc1ccc(OC)c(OC)c1
inactive: all assays above

CC(=O)[C@@]1(O)CC[C@H]2[C@@H]3CCC4=CC(=O)CC[C@]4(C)[C@H]3CC[C@@]21C
inactive: all assays above

CC(COCC(C)OC(=O)c1ccccc1)OC(=O)c1ccccc1 (stereo not drawn)
active: [8] 33.7 µM
inactive: all other assays above

O=C(Oc1ccccc1)c1cccc(C(=O)Oc2ccccc2)c1
inactive: all assays above

CCCCCCC(CCCCCCCCCCC(=O)OCC(COC(C)=O)OC(C)=O)OC(C)=O (stereo not drawn)
active: [5] 2.73 µM | [8] 3.11 µM
inactive: all other assays above

Cc1cn([C@H]2C=C[C@@H](CO)O2)c(=O)[nH]c1=O
not listed: [9]
inactive: all other assays above

Cc1cc(Cc2ccc(N)c(C)c2)ccc1N
active: [8] 3.12 µM
inactive: all other assays above

COc1ccc(C(=O)Nc2nc3ccccc3c(NCc3ccccc3)c2C#N)cc1
active: [5] 2.8 µM | [8] 5.53 µM
inactive: all other assays above

CCN(CC)CCOc1ccc(C(=C(Cl)c2ccccc2)c2ccccc2)cc1
active: [1] 31.8 µM | [2] 14.4 µM | [3] 31.1 µM | [4] 31.6 µM | [5] 12.1 µM | [7] 13 µM | [8] 0.123 µM | [9] 10.4 µM | [10] 11.6 µM
inactive: [6]

CCC(C)N(C)C(=O)c1cc2ccccc2c(-c2ccccc2Cl)n1 (stereo not drawn)
inactive: all assays above

Nc1nc(Cl)nc2c1ncn2[C@H]1C[C@H](O)[C@@H](CO)O1
active: [8] 0.147 µM
not listed: [9]
inactive: all other assays above

COC(=O)CCC(=O)OC
inactive: all assays above

CCc1cc(C2=C(C(=O)O)N(c3ccccc3C(F)(F)F)S(=O)(=O)c3ccccc32)cc2c1OCO2
active: [5] 32.5 µM | [8] 15.5 µM
inactive: all other assays above

CS(=O)(=O)c1ccc([C@@H](C[C@H]2CCC(=O)C2)C(=O)Nc2cnccn2)cc1Cl
inactive: all assays above

OCC(CO)n1cnc(-c2ccc(F)cc2)c1-c1ccnc(Oc2ccccc2)n1
active: [4] 2.33 µM
not listed: [9]
inactive: all other assays above

NC(=Nc1ccccc1)Nc1ccccc1
active: [8] 30.3 µM | [9] 9.15 µM
inactive: all other assays above

CC(N)=O
inactive: all assays above

O=C1c2c(O)cccc2Cc2cccc(O)c21
active: [2] 17.1 µM | [5] 30.7 µM | [9] 17.1 µM | [10] 7.76 µM
inactive: all other assays above

Cc1c(C)c2c(c(C)c1O)CCC(C)(COc1ccc(CC3SC(=O)NC3=O)cc1)O2 (stereo not drawn)
active: [2] 9.98 µM | [5] 12 µM | [6] 8.04 µM | [7] 27.8 µM | [8] 6.8 µM | [9] 11.7 µM | [10] 19.2 µM
inactive: [1] | [3] | [4]

CCCCc1nc2cccnc2n1Cc1ccc(-c2ccccc2-c2nnn[nH]2)cc1
active: [2] 32 µM | [8] 18.7 µM
inactive: all other assays above

CC(=O)OC1CC(C)OC(C)O1 (stereo not drawn)
inactive: all assays above

OCC(O)CO
inactive: all assays above

Cn1cnc2c1c(=O)[nH]c(=O)n2C
inactive: all assays above

CSc1ccc(Oc2ccc(S(N)(=O)=O)cc2CN(C)C)cc1C
active: [8] 20 µM
inactive: all other assays above

CC1=C(C)S(=O)(=O)CCS1(=O)=O
inactive: all assays above

CC(C)(O)c1ccc(CNC(=O)c2cccnc2Oc2ccc(F)cc2)cc1
inactive: all assays above

Cc1ccc(C(C)(C)C)c(O)c1
not listed: [9]
inactive: all other assays above

CCCCCCCCCC[N+](C)(C)[O-]
not listed: [9]
inactive: all other assays above

CC(=O)O
not listed: [8]
inactive: all other assays above

C#CC(O)C(CC)CCCC (stereo not drawn)
not listed: [9]
inactive: all other assays above

NCCOCCOCCN
active: [8] 14.6 µM
not listed: [9]
inactive: all other assays above

O=C1O[C@H]([C@H](O)CO)C(O)=C1O
not listed: [9]
inactive: all other assays above

CC(=O)O[C@]1(C(C)=O)CC[C@H]2[C@@H]3C=C(Cl)C4=CC(=O)[C@@H]5C[C@@H]5[C@]4(C)[C@H]3CC[C@@]21C
active: [5] 27 µM | [8] 17 µM
not listed: [9]
inactive: all other assays above

O=[Si]=O
not listed: [9]
inactive: all other assays above

CC(C)COC(=O)CCCCC(=O)OCC(C)C
not listed: [8]
inactive: all other assays above

C=CCCCCCCCCCCCC
not listed: [8]
inactive: all other assays above

CC(C)c1cccc(C(C)C)c1
not listed: [9]
inactive: all other assays above

CCc1nc(N)nc(N)c1-c1ccc(Cl)cc1
not listed: [8]
inactive: all other assays above

O=NO
not listed: [8]
inactive: all other assays above

O=C(O)c1cccnc1
not listed: [8]
inactive: all other assays above

— PubChem BioAssay (EPA / NIEHS)
